Measured values reported in PubChem BioAssay (NCI).
The panel holds about 83,000 compounds, 20% with a hit somewhere; the sample as a whole holds those more often.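 For each line, cells grew in 96-well plates with the test compound present at a single concentration for 48 hours.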 Unmarked numbers belong to inactive results. Activity calls are given as the source filed them. How the source made its calls: active means growth percent below 10; inactive means the rest.

System: PC-3 prostate
Test: NCI-60 one-dose screen, 48 h (100 = growth as untreated, 0 = no growth, -100 = all killed)
Conditions: 10 µM unless noted

| SMILES | growth |
| --- | --- |
| COc1ccc2c(c1)c(-c1noc(-c3cn(C)c4ncc(F)cc34)n1)cn2C | 91.7% |
| O=C(N/N=C\c1cc(Cl)ccc1O)N/N=C/c1cc(Cl)ccc1O | 40% |
| O=C(O)c1ccccc1C(F)(F)F | 99.7% |
| CS(=O)(=O)c1cccnn1 | 95.6% |
| O=C(Nc1ccc(Oc2ccc(F)cc2)c(Cl)c1)c1cccnn1 | 64.4% |
| CCC(Br)(CC)C(=O)c1ccc(OCC(=O)O)c(Cl)c1Cl | 108% |
| NC(=O)c1cccc(-c2ccc(S(=O)(=O)Nc3ccc4c(c3)N(C(=O)C3CC3)CCC4)cc2)c1 | 40% |
| C#CCC(C(=O)OCC)C(=O)OCC | 99.8% |
| O=[N+]([O-])c1cc(CCl)ccc1OCCBr | 98.1% |
| O=C(O)c1cn(C2CC2)c2cc(N3CCN(Cc4cc(Cl)ccc4O)CC3)c(F)cc2c1=O | 54.7% |
| Cc1ccc(C2=C/C(=C/c3ccc(Br)cc3)C(=O)N2CCc2ccc(S(N)(=O)=O)cc2)cc1 | 88% |
| COc1ccc(C(=O)/C=C/c2ccccn2)c(O)c1 | 95.5% |
| Cc1cc(C)c(S(=O)(=O)/N=c2/n(-c3ccccc3)nc3n2CCN3C2=NCCN2)c(C)c1 | 69.5% |
| Cc1ccc(S(=O)(=O)n2cc(C(=O)C(=O)N3CCCCC3)c3ccccc32)cc1 | 52.1% |
| COc1cc(C)cc2oc3oc(=N)c(C(=O)c4ccccc4)cc3c(=O)c12 | 103% |
| COc1ccc(OC)c([N+](=O)[O-])c1C(=O)CNC(C)=O | 101% |
| Cc1ccc(S(=O)(=O)N/N=C2\CC3CCC2(C)C3(C)C)cc1 (configuration not stated) | 86.2% |
| O=C(N=c1n(-c2ccccc2)nc2n1CCN2C1=NCCN1C(=O)c1ccc(Cl)cc1)c1ccc(Cl)cc1 | 47.5% |
| O=C(NCc1ccc(Cn2c(=O)sn(-c3ccccc3)c2=O)cc1)OCc1ccc2c(Br)cc(Br)c(O)c2n1 | -56.1% (active) |

| SMILES | growth |
| --- | --- |
| Cc1nc(Cl)c2c(n1)N(C)c1ccc(Cl)cc1C(C)C2 (configuration not stated) | 73.5% |
| C=C(C)[C@@H]1CC[C@]2(COCCC#N)CC[C@]3(C)[C@H](CC[C@@H]4[C@@](C)(CCCNCCC#N)[C@H](C(=C)C)CC[C@]43C)[C@@H]12 | 20.1% [100 µM] |
| O=C(Nc1cccc(F)c1)c1cc(=O)[nH]c2cc(Br)ccc12 | 43.8% |
| O=C(NCCCNC(=O)OCc1ccc2c(Br)cc(Br)c(O)c2n1)OCc1ccc2c(Br)cc(Br)c(O)c2n1 | -25.5% (active) |
| COc1ccc(OC)c(NC=O)c1 | 105% |
| CCN(CCNc1ccc(C)c2sc3cc(Cl)ccc3c(=O)c12)CC(C)O (configuration not stated) | 48.5% |
| CN(C)c1ccc(-c2ccc(-c3ccc(C(=N)N)cc3)s2)cc1 | -91.6% (active) |
| CC(=O)OC[C@]12CC[C@@H]([C@@H](C)C(N)=O)[C@@H]1[C@H]1CC[C@@H]3[C@@]4(C)CC[C@H](OC(C)=O)C(C)(C)[C@@H]4CC[C@@]3(C)[C@]1(C)CC2 | -47.4% [100 µM] (active) |
| O=C(Nc1ccccc1)Nc1ccc(C(=O)/C=C/c2ccc(N3CCCC3)cc2)cc1 | 59.9% |
| C#C[C@]1(O)CC[C@H]2[C@@H]3CC=C4c5nc(Nc6ccccn6)sc5CC[C@]4(C)[C@H]3CC[C@@]21C | -28.6% (active) |
| Cn1cc(-c2nnc(-c3cn(C)c4ncccc34)o2)c2ccccc21 | 39.8% |
| O=C1C(Cl)=C(Nc2ccc3cn[nH]c3c2)C(=O)c2ccccc21 | -42% (active) |
| COc1cc(/C=C/C(=O)/C=C/c2ccc(-n3ccnc3C)cc2)ccc1O | 74.2% |
| Nc1cc(Cl)cc2cccnc12 | 87.5% |
| CN(C)CCOc1ccc(/C(=C(/CCCl)c2ccccc2)c2ccccc2)cc1 | 18.7% |
| Nc1cc(N)c(N=Nc2ccc(S(=O)(=O)O)cc2)cc1N=Nc1ccc(-c2ccc(N=Nc3ccc(O)c(C(=O)O)c3)cc2)cc1 | 98.2% |
| Cn1cc(-c2noc(-c3cn(C)c4ncc(F)cc34)n2)c2ccccc21 | 71.7% |
| Nc1ccc(NC(=O)c2ccccc2)c2c1C(=O)c1ccccc1C2=O | 87.2% |
